The record followed here is PubChem BioAssay (NCATS).

Assay [1] concerns Zika virus NS2B-NS3 protease. Nature of the assay: Primary screen GU AMC qHTS for Zika virus inhibitors (AID 1347154).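 Further: 0% = no-inhibitor control and -100% = no-enzyme control; nearly all actives have a fitted effect of over 70% in size.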 A digest of the protocol: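 Unlinked Zika NS2B hydrophilic domain/NS3 protease domain noncovalent complex (25 nM final) in 10 mM Tris-HCl pH 8.0, 0.01% Tween 20, with AMC peptide substrate. Fluorescence (ex 340, em 450 nm) change over 15 min, room temperature; percent inhibition fitted to 4-parameter Hill equation.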

The nature of assay [2]: Primary qHTS for small molecule stabilizers of the endoplasmic reticulum resident proteome: Secreted ER Calcium Modulated Protein (SERCaMP) assay (AID 1508630). Further: potency means the concentration at half of the fitted maximal effect. On activity change, negative = inhibition: on the % scale 0 is the no-effect control and ±100 the full control effect. A digest of the protocol:
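The SH-SY5Y reporter protocol was run at 3 concentrations up to 38.3 uM (primary) or 11 concentrations (follow-up): 16 h compound, 100 nM thapsigargin for 4 h, then extracellular luciferase luminescence.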

In assay [3] the target is DNA repair nuclease/redox regulator APEX1 (Homo sapiens) (UniProt P27695). In words: qHTS Validation Assay for Inhibitors of the Human Apurinic/apyrimidinic Endonuclease 1 (APE1) (AID 1705;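 further: TAMRA fluorescence gain over two minutes as APE1 cuts a quenched THF abasic duplex; series mostly up to about 57 µM; on the % scale 0 is the no-effect control and ±100 the full control effect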). A digest of the protocol: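 Endonuclease activity of human APE1 is followed as dequenching when the enzyme incises a tetrahydrofuran abasic site in a short duplex labelled 5'-TAMRA/3'-BHQ-2 (50 nM final), after 15 min enzyme–compound preincubation at room temperature.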

Assay [4] can be described thus: qHTS for differential inhibitors of proliferation of Plasmodium falciparum line 7G8 (AID 1815).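 Further: parasite growth measured after three days of incubation; plate controls were vehicle wells for no effect and reference inhibitor wells for full effect.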
The nature of assay [5]: qHTS for differential inhibitors of proliferation of Plasmodium falciparum line GB4 (AID 1816).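 Further: parasite growth measured after 72 h incubation; 0% = vehicle DMSO and -100% = reference inhibitor.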 Particulars: Potency: Plasmodium falciparum GB4 proliferation inhibition.
Assay [6] can be described thus: qHTS for differential inhibitors of proliferation of Plasmodium falciparum line 3D7 (AID 1876).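 Further: parasite growth measured after three days of culture; 0% = vehicle wells and -100% = reference inhibitor wells.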
A short description of assay [7]: qHTS for differential inhibitors of proliferation of Plasmodium falciparum line Dd2 (AID 1882).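 Further: series mostly up to about 29 µM; plate controls were DMSO vehicle for no effect and 0.29 µM artemisinin for full effect; nearly all actives have a fitted effect of over 65% in size.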 Particulars: Potency: Plasmodium falciparum Dd2 proliferation inhibition. Summed up:
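SYBR Green DNA fluorescence (ex 485, em 535 nm) after overnight lysis quantifies parasite growth; compound exposure lasted 72 h at 37 C on infected red cells at 2.5% hematocrit, 0.3% parasitemia (final). Artemisinin 0.29 uM and vehicle wells define normalization.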

The nature of assay [8]: qHTS for differential inhibitors of proliferation of Plasmodium falciparum line W2 (AID 1883).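 Further: parasites grown with compound for 72 h before lysis and staining; 0% = vehicle wells and -100% = control inhibitor wells.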 Particulars: Potency: Plasmodium falciparum W2 proliferation inhibition.
Assay [9] in a line: qHTS for differential inhibitors of proliferation of Plasmodium falciparum line HB3 (AID 1886).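 Further: parasites grown with compound for 72 h before SYBR Green readout; plate controls were vehicle for no effect and reference inhibitor for full effect.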 As to conditions: Potency: Plasmodium falciparum HB3 proliferation inhibition.
In assay [10] the target is ATP-dependent DNA helicase Q1 (Homo sapiens) (UniProt P46063). Nature of the assay: qHTS Validation Assay for Inhibitors of RecQ-Like Dna Helicase 1 (RECQ1) (AID 2353).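 Further: plate controls were DMSO vehicle for no effect and enzyme-free control for full effect.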 A digest of the protocol: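 RECQ1T1 50 nM; forked duplex (20 bp + 30-nt ss tails) 200 nM, ATP 2 mM final; pH 8.0, 2 mM MgCl2, 2.5 ug/ml poly(dI-dC); 15 min compound preincubation; discontinuous kinetic read over 2 h at RT.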

The nature of assay [11]: Quantitative high throughput screen for delayed death inhibitors of the malarial parasite plastid, 96 hour incubation (AID 488745).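 Further: luciferase-expressing P. falciparum in erythrocytes at 2% hematocrit and 0.1% parasitemia; series mostly up to about 29 µM; on the % scale 0 is the no-effect control and ±100 the full control effect; nearly all actives have a fitted effect of over 70% in size.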 A digest of the protocol: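 Readout is firefly luciferase luminescence from an integrated reporter in P. falciparum; lower signal marks inhibited growth. Cultures at 2% hematocrit and 0.1% parasitemia were treated with compound across two generations (96 h, 37 C, 5% CO2).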

The target of assay [12] is M-phase phosphoprotein 8 (Homo sapiens) (UniProt Q99549). In words: qHTS Validation Assay for Inhibitors for MPP8 Chromodomain Interactions with Methylated Histone Tails (AID 488949).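 Further: AlphaScreen signal from MPP8 chromodomain bound to biotinylated H3K9me3 peptide; top concentration of the series differs between compounds; on the % scale 0 is the no-effect control and ±100 the full control effect; nearly all actives have a fitted effect of over 55% in size.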 Summed up: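 Disruption of the preformed MPP8–trimethyl-H3K9 peptide complex (both 50 nM, 30 min, RT) is measured after 30 min compound exposure, using AlphaScreen proximity beads; aurintricarboxylic acid titration serves as plate control.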

The target in assay [13] is Thyrotropin receptor (Homo sapiens) (UniProt P16473). Nature of the assay: qHTS Assay for Antagonists of the Thyroid Stimulating Hormone Receptor (AID 488980). Further: series mostly up to about 58 µM; 0% is about no effect. A digest of the protocol: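 Cells expressing human TSHR (HEK293) are dispensed in HBSS/HEPES containing 70 uM RO 20-1724, compound is added, then TSH at EC80 (4 nM final). Antibody in lysis buffer follows, 30 minutes at room temperature before HTRF detection.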

Assay [14] has as its target Thyrotropin-releasing hormone receptor (Homo sapiens) (UniProt P34981). Nature of the assay: qHTS for Small Molecule Agonists and Allosteric Enhancers of Human TRH Receptor: Validation Screen for Agonists (AID 493127;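 active means calcium activation more than 3 SD above the typical response in the agonist read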;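 further: intracellular calcium rise by fluo-8 fluorescence before TRH EC20 addition; 0% is about no effect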). As to conditions: TRH receptor agonist cell assay; at 2 µM; stronger effect = higher value. A digest of the protocol: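 Compounds are added by online pintool to dye-loaded TRHR cells while fluorescence is recorded every second. A rise in calcium signal during the agonist read marks activation; a later 10 nM TRH addition (EC20) serves the separate enhancer mode.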

Assay [15] addresses Galactokinase (Homo sapiens) (UniProt P51570). Nature of the assay: qHTS Validation Assay for Inhibitors of Human Galactokinase (GALK) (AID 493189). Further: 0% is about no effect. A digest of the protocol: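 Compounds were pin-transferred into ATP buffer, then GALK-galactose mix was added (final 5 nM enzyme, 100 uM galactose, 35 uM ATP). After 1 h at room temperature, remaining ATP was measured luminescently.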

Assay [16] can be described thus: Validation screen for small molecules that induce DNA re-replication in SW480 colon adenocarcinoma cells (AID 504364). Further: 0% is about no effect. A digest of the protocol: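 Image-based qHTS: compounds were incubated with SW480 cells for 48 hr, nuclei stained with Hoechst, and per-nucleus fluorescence intensity scanned to flag cells with excess DNA content.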

A number with no mark means an inactive call. Results filed as inconclusive are left out. A structure can be active in one record and inactive in another. Calls of active or inactive are those of the source. Unless noted, the call rests on the fitted dose curve; in most records, active means well fitted curve in the direction sought with a large enough effect; inconclusive means small, poorly fitted or top-dose-only effect, or another doubt; inactive means no such curve, though single readings can be large; an effect the other way counts as inactive or inconclusive.

Chain of M-phase phosphoprotein 8 (Homo sapiens) (Q99549 whole entry, looked up): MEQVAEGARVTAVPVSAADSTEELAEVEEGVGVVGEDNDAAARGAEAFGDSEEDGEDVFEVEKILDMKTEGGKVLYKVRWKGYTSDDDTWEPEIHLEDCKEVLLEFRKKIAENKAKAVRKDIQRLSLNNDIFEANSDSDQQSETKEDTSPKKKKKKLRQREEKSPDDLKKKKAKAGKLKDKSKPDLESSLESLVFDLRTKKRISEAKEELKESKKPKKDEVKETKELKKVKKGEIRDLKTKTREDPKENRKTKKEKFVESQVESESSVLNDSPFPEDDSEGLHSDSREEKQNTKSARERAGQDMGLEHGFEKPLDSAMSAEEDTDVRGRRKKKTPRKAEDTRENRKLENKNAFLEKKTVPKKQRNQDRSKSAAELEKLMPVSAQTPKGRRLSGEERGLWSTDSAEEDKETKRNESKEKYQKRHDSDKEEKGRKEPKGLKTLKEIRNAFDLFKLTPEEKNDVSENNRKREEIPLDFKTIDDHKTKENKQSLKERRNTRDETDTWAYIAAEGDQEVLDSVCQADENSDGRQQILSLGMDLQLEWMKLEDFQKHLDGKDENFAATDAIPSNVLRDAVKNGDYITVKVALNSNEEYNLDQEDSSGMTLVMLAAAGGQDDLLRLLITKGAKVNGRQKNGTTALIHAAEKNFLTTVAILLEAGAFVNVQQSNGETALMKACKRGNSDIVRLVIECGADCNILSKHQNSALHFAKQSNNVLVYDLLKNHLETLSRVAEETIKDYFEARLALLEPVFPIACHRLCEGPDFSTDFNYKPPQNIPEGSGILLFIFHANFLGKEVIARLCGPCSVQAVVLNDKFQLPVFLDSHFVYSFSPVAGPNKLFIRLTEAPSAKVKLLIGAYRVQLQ
Chain of Thyrotropin-releasing hormone receptor (Homo sapiens) (P34981 whole entry, looked up): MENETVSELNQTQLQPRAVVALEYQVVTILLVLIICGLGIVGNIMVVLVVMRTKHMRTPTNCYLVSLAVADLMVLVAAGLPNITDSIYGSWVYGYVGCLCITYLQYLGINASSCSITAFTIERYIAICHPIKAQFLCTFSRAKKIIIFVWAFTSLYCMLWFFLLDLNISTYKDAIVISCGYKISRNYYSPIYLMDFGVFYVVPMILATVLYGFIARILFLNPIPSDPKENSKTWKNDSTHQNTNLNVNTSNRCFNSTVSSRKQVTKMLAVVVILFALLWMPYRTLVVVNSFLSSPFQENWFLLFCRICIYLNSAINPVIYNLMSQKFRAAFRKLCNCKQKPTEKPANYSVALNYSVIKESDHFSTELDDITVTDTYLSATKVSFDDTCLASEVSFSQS
Chain of DNA repair nuclease/redox regulator APEX1 (Homo sapiens) (P27695 whole entry, looked up): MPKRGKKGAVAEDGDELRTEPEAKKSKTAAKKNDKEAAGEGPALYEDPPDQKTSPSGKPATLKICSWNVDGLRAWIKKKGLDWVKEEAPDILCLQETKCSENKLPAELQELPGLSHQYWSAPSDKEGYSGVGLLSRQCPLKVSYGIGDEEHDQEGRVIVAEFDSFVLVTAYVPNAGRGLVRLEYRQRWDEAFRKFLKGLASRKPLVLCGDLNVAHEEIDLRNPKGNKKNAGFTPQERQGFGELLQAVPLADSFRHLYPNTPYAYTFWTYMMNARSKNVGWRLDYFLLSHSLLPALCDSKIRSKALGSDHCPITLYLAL
Chain of Thyrotropin receptor (Homo sapiens) (P16473 whole entry, looked up): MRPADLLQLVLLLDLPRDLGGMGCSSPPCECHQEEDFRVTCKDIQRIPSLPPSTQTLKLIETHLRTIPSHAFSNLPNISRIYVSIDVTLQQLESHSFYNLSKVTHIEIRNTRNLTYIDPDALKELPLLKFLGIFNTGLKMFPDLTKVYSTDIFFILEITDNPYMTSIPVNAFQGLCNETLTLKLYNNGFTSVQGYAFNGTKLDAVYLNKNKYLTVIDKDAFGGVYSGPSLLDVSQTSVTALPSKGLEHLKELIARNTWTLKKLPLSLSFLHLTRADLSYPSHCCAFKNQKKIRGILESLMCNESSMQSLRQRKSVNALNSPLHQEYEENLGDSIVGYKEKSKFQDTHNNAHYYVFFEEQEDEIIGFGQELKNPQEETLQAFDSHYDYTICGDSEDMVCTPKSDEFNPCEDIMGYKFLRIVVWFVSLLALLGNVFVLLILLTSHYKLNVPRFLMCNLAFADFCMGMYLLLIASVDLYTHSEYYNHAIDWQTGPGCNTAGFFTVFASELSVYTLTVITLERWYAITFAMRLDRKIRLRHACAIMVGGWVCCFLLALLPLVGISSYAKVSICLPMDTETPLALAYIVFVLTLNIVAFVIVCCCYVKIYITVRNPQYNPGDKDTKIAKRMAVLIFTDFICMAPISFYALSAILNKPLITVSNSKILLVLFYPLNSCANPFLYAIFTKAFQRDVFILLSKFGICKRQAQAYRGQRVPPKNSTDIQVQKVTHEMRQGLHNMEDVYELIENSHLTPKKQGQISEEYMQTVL
Chain of ATP-dependent DNA helicase Q1 (Homo sapiens) (P46063 whole entry, looked up): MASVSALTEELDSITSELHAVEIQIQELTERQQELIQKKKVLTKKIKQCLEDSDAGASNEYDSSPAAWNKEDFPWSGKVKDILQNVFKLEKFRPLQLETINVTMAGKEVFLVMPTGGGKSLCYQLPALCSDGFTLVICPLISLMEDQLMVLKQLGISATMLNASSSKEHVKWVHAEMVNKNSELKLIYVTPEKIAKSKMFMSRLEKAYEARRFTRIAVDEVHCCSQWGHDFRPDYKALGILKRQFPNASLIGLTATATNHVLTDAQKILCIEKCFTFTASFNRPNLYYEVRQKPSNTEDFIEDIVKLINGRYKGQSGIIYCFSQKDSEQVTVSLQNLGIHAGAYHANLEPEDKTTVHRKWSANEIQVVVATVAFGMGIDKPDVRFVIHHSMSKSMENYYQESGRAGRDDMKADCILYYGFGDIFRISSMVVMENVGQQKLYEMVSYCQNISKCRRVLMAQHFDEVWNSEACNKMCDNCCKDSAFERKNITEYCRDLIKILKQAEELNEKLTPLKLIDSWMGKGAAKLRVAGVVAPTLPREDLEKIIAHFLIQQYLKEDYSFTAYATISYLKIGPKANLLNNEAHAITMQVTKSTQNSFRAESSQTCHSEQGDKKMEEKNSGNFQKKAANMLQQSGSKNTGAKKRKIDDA
Chain of Galactokinase (Homo sapiens) (P51570 whole entry, looked up): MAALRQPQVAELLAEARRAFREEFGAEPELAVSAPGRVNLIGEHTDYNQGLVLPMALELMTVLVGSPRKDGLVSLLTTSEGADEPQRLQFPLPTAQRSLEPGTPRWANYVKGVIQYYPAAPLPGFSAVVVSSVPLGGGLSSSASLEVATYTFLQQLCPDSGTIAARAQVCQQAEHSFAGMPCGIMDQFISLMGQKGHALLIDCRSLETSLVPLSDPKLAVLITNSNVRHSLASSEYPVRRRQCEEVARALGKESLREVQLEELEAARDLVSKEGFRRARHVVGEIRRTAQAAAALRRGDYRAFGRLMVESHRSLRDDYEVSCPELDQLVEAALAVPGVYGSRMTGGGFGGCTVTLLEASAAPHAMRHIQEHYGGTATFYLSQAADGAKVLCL

As to `N[C@H](C(=O)O)C1C(C(=O)O)C1C(=O)O` (stereo partly specified), the Potency result in assay [1] and in [2] was “inactive” each time.
`CCCCCCCCCCCCC/C=C/[C@@H](O)[C@@H](N)CO`: the Potency result in [3], in assay [4], in assay [5], in assay [6], in [7] and in assay [8] was “inactive” each time. Also, the Potency result in assay [9], in assay [10], in assay [11], in assay [12] and in assay [1] was “inactive” each time. Also, the result in assay [13], in [15] and in assay [16] was inactive. Besides, the activation in assay [14] is 0.312%. Also, the Potency in assay [2] is 1120 nM (active). The activity change, negative = inhibition in assay [2] is -29.5% [at 3.88 µM].
With `C[C@H](CC[C@@H]1OC1(C)C)C1CC[C@H]2[C@@H]3CC=C4C[C@@H](O)CC[C@]4(C)[C@H]3CC[C@]12C` (stereo partly specified), the Potency entry in assay [1] and in assay [2] was “inactive” each time.
